Reference: PubChem BioAssay (NCATS)
Inconclusive results are not listed. Calls of active or inactive are those of the source. Unless noted, calls come from the whole dose curve; as a rule, active = well fitted curve in the direction sought with a large enough effect; inconclusive = small, poorly fitted or top-dose-only effect, or another doubt; inactive = no such curve, though single readings can be large; an effect the other way counts as inactive or inconclusive.

Columns and labels:
[1] = target: Catechol O-methyltransferase (Homo sapiens) (UniProt P21964); experiment: Confirmatory Screen for Target Class Profiling of Small Molecule Inhibitors of Methyltransferases (AID 1745852; calls by dose curve; for activity change, negative = inhibition: % is set by controls: 0 for no effect and ±100 for the full control effect); conditions: MTase-Glo luminescence, SAH detection, recombinant enzyme; measured here: COMT max response; stronger effect = lower value
[2] = target: Guanidinoacetate N-methyltransferase (Homo sapiens) (UniProt Q14353); experiment: as above; conditions: MTase-Glo luminescence, SAH detection, recombinant enzyme; activity change, negative = inhibition: at 57.3 µM (top of the series) unless noted; series mostly up to 57.3 µM
[3] = target: Nicotinamide N-methyltransferase (Homo sapiens) (UniProt P40261); experiment: as above; conditions: MTase-Glo luminescence, SAH detection, recombinant enzyme; measured here: NNMT max response; stronger effect = lower value
[4] = target: Phenylethanolamine N-methyltransferase (Homo sapiens) (UniProt P11086); experiment: as above; conditions: MTase-Glo luminescence, SAH detection, recombinant enzyme; measured here: PNMT max response; stronger effect = lower value
[5] = Stat Signaling Pathway (AID 446; active = well fitted curve in either direction with a large enough effect, not every such curve was filed as active;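 note: ME-180 cervical cancer cells given 40 pM IL-6 alongside compound; SIE-controlled beta-lactamase reporter measured as 460/530 nm FRET emission ratio; % is set by controls: 0 for no effect and ±100 for the full control effect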); conditions: ME-180 SIE beta-lactamase reporter, IL-6 stimulated, 5 h; series mostly up to 7.69 µM
Method in brief: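 ME-180 cells carrying a SIE-driven beta-lactamase reporter are stimulated with 40 pM IL-6 for 5 h at 37C in the presence of compound. The 460/530 nm FRET substrate ratio is read after 2.5 h at RT. Data are normalised to 300 pM IL-6 and to 125 nM JAK inhibitor controls.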

[6] = target: Glucocorticoid receptor (Homo sapiens) (UniProt P04150); experiment: GR-GFP Redistribution (AID 450;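 active = compounds whose dose series gives a full or clear partial fitted curve of increased nuclear translocation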; note: potency is the fitted concentration of half-maximal effect); conditions: U2OS GR-GFP nuclear translocation, laser cytometry, 2 h
[7] = target: Glucocorticoid receptor (Homo sapiens) (UniProt P04150); experiment: GR-EFC Redistribution (AID 451; calls by dose curve; note: potency is the fitted concentration of half-maximal effect); conditions: CHO-K1 GR-EFC translocation, beta-gal luminescence, 2 h
Method in brief: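 CHO-K1 cells stably expressing nuclear-localized β-gal enzyme acceptor and GR fused C-terminally to the enzyme donor fragment; ligand-driven nuclear translocation restores β-gal by complementation. Compounds titrated up to 46 uM final, 2 h at 37 °C; luminescence read.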

[8] = target: Mitogen-activated protein kinase 10 (Mus musculus) (UniProt Q61831); experiment: JNK3 AlphaScreen Assay (AID 530; active = well fitted curve in either direction with a large enough effect, not every such curve was filed as active;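 note: kinase came from lysate of stimulated human HepG2 cells; signal reports phosphorylation of biotinylated GST-cJun 1-79 at Ser73 with 10 µM ATP; % is set by controls: 0 for no effect and ±100 for the full control effect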); conditions: JNK3 lysate, c-Jun phosphorylation; series mostly up to 57.1 µM
Method in brief: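 JNK3 came from HepG2 lysates pre-activated with IL-1beta and TNF-alpha and phosphorylated biotinylated GST-cJun (1-79) at 10 uM ATP, pH 7.6, room temperature. Compounds were titrated. AlphaScreen signal used anti-phospho-cJun (Ser73) antibody.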

[9] = target: 3',5'-cyclic-AMP phosphodiesterase 4B (Homo sapiens) (UniProt Q07343); experiment: qHTS Assay for Inhibitors of PDE-IV (AID 607; active = well fitted activation curve with a large enough effect in the main read-out, with a control signal flat, not every such curve was filed as active; note: % of control where 0% means no effect); conditions: HEK293 ACTOne CNG channel cells, membrane potential fluorescence; series mostly up to 22.9 µM
Method in brief: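 HEK293 ACTOne cells with CNG channel (1000/well), endogenous PDE4; membrane potential dye, compounds up to 22.9 uM final. Fluorescence Ex 535/Em 590; RO 20-1724 (100 uM final) as reference.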

[10] = target: Guanine nucleotide-binding protein G(i) subunit alpha-1 (Homo sapiens) (UniProt P63096); experiment: qHTS Assay for Inhibitors of RGS12 GoLoco Motif Activity (Green Fluorophore) (AID 879); conditions: Galphai1/FITC-RGS12 GoLoco peptide, fluorescence polarization; series mostly up to 57.1 µM;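 note: 0% = labeled peptide with Gαi1 and full inhibition = labeled peptide alone without protein; negative values mean loss of peptide binding seen as reduced polarization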
Method in brief: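 Fluorescence polarization assay: 50 nM Gαi1 with 10 nM FITC-labeled RGS12 GoLoco peptide in 10 mM Tris pH 7.5, 150 mM NaCl, 0.1 mM GDP, 0.05% NP40, 10 min at room temperature with compound.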

[11] = qHTS Assay for Identification of Small Molecule Antagonists for Thrombopoietin (TPO) Signaling Pathway (AID 918); conditions: TPO-dependent cell signaling reporter, antagonist mode; note: potency is the fitted concentration of half-maximal effect; nearly all actives have a fitted effect of over 60% in size
Method in brief: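 First, Ba/F3 reporter cells expressing human TPO receptor were held overnight without IL-3. Next, compound and 26 pM TPO were added. After 24 hrs incubation at 37 C, luciferase luminescence under the Glycoprotein IIb promoter was recorded.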

[12] = target: Muscarinic acetylcholine receptor M1 (Rattus norvegicus) (UniProt P08482); experiment: qHTS Assay for Antagonists of Acetylcholine Muscarinic M1 Receptor: Measurement of IP-One Response (AID 944); conditions: CHO-M1 cells, IP-One HTRF, antagonist mode; series mostly up to 46.1 µM; note: nearly all actives have a fitted effect of over 75% in size
Method in brief: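 Steps: plate transfected CHO-M1 cells overnight; add test compound, 10 min; add carbachol (200 nM, EC80) in stimulation buffer with LiCl; incubate 30 min; add labelled IP1 tracer and anti-IP1 antibody in lysis buffer; read HTRF after 10 min.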

[13] = target: Pyruvate kinase (Leishmania mexicana) (UniProt Q27686); experiment: qHTS Validation Assay for Inhibitors of Leishmania Mexicana Pyruvate Kinase (AID 945);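 note: 0% = DMSO only neutral control wells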; conditions: purified L. mexicana pyruvate kinase, enzyme activity, E451W mutant enzyme; series mostly up to 57.5 µM
Method in brief: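 Luminescent ATP detection (PKLight) after a 1 h room-temperature reaction of 0.2 nM LmPYK E451W mutant with 0.5 mM PEP and 0.1 mM ADP at pH 7.2. Activity is normalized to DMSO-only control wells.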

[14] = target: Pyruvate kinase PKM (Homo sapiens) (UniProt P14618); experiment: qHTS Assay for Activators of Human Muscle Pyruvate Kinase (AID 954; active = well fitted curve in the direction sought with a large enough effect, not every such curve was filed as active;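 note: 0% = uninhibited enzyme and -100% = no enzyme or full thiadiazolimine inhibition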); conditions: purified human muscle pyruvate kinase, luciferase-coupled luminescence, 1 h; series mostly up to 57.5 µM
Method in brief: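 Purified human PKM2 (0.1 nM) with 0.5 mM PEP (Km) and 0.1 mM ADP in 50 mM imidazole pH 7.2, KCl, MgCl2, 1 h at room temperature; ATP formed read by coupled luciferase luminescence. Normalized to no-enzyme/110 uM thiadiazolimine inhibition; 0.3 nM enzyme column for activation.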

[15] = target: Alpha-galactosidase A (Homo sapiens) (UniProt P06280); experiment: Counterscreen for Glucocerebrosidase Inhibitors: qHTS Assay for Human alpha-Galactosidase at pH 4.5 (AID 992); conditions: purified enzyme, fluorogenic substrate; series mostly up to 76.9 µM; note: 0% is about no effect
Method in brief: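 Human enzyme (2 nM) with 80 uM 4-methylumbelliferyl alpha-D-galactopyranoside in 50 mM citric acid, 0.005% Tween-20, pH 4.5, 20 min at room temperature. Compounds 0.7 nM–77 uM; fluorescence Ex 365/Em 440 after pH 10 stop; AC50 from Hill fits.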

[16] = target: alpha-glucosidase (Oryza sativa, rice) (UniProt Q653V4); experiment: Counterscreen for Glucocerebrosidase Inhibitors: qHTS Assay for Rice alpha-Glucosidase at pH 5.0 (AID 997); conditions: rice alpha-glucosidase enzyme activity; series mostly up to 76.9 µM;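 note: 0% = full activity with enzyme and -100% = basal without enzyme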
Method in brief: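 Rice alpha-glucosidase (4 nM final) with 400 uM 4-methylumbelliferyl-alpha-D-glucopyranoside in citrate buffer pH 5.0, 20 min at room temperature, stopped at pH 10; fluorescence 365/440 nm, compounds 0.7 nM–77 uM, AC50 from Hill fits.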

[17] = Counterscreen for APE1 Inhibitors: Fluorescent Dye Displacement Validation Assay (AID 1707); conditions: fluorescent dye displacement from DNA; series mostly up to 57.1 µM;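 note: plate controls were ThO with dsDNA and no compound for no effect and ThO without dsDNA for full effect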
Method in brief: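 Thiazole Orange (250 nM) bound to 50 nM TAMRA-labelled dsDNA with tetrahydrofuran abasic site; displacement by DNA-binding compounds lowers fluorescence. Buffer 50 mM Tris-HCl pH 7.5, 50 mM NaCl, 2 mM MgCl2, 0.01% Tween-20; endpoint read at 480/540 nm.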

[18] = qHTS for differential inhibitors of proliferation of Plasmodium falciparum line 7G8 (AID 1815); conditions: Plasmodium falciparum 7G8 proliferation inhibition; series mostly up to 28.7 µM;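 note: potency is the fitted concentration of half-maximal effect; parasite growth measured after three days of incubation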
[19] = qHTS for differential inhibitors of proliferation of Plasmodium falciparum line GB4 (AID 1816); conditions: Potency: Plasmodium falciparum GB4 proliferation inhibition; series mostly up to 28.7 µM;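 note: potency is the fitted concentration of half-maximal effect; parasite growth measured after 72 h incubation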
[20] = target: Ferritin light chain (Equus caballus) (UniProt P02791); experiment: qHTS Validation Assay for Identification of Novel General Anesthetics (AID 2323); conditions: horse apoferritin, anesthetic-site fluorescent probe displacement; series mostly up to 76.9 µM; note: % is set by controls: 0 for no effect and ±100 for the full control effect
Method in brief: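 Apoferritin from horse spleen (10 uM) was mixed with 1-aminoanthracene at 50% saturation in PBS, then compounds were added. After 10 min at room temperature, fluorescence was read (ex 380 nm, em 535 nm) and normalized to free-probe and complex controls.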

[21] = target: ATP-dependent DNA helicase Q1 (Homo sapiens) (UniProt P46063); experiment: qHTS Validation Assay for Inhibitors of RecQ-Like Dna Helicase 1 (RECQ1) (AID 2353); conditions: recombinant RECQ1 helicase DNA unwinding assay; series mostly up to 25.6 µM;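 note: plate controls were DMSO vehicle for no effect and enzyme-free control for full effect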
Method in brief: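 50 nM RECQ1T1 preincubated 15 min with compound in Tris pH 8.0 buffer with MgCl2, DTT, Tween-20 and 2.5 ug/ml poly(dI-dC); started with 200 nM TAMRA/BHQ-2 forked duplex and 2 mM ATP. Unwinding read as fluorescence (525/598 nm), two reads 2 h apart.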

[22] = target: M-phase phosphoprotein 8 (Homo sapiens) (UniProt Q99549); experiment: qHTS Validation Assay for Inhibitors for MPP8 Chromodomain Interactions with Methylated Histone Tails (AID 488949); conditions: AlphaScreen MPP8 binding to H3K9me3 peptide; series mostly up to 114 µM; note: potency is the fitted concentration of half-maximal effect; nearly all actives have a fitted effect of over 55% in size
Method in brief: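 Disruption of the preformed MPP8–trimethyl-H3K9 peptide complex (both 50 nM, 30 min, RT) is measured after 30 min compound exposure, using AlphaScreen proximity beads; aurintricarboxylic acid titration serves as plate control.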

[23] = target: Thyrotropin receptor (Homo sapiens) (UniProt P16473); experiment: qHTS Assay for Antagonists of the Thyroid Stimulating Hormone Receptor (AID 488980); conditions: TSHR-expressing cells, cAMP antagonist read-out; series mostly up to 57.5 µM; note: 0% is about no effect
Method in brief: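 Cells expressing human TSHR (HEK293) are dispensed in HBSS/HEPES containing 70 uM RO 20-1724, compound is added, then TSH at EC80 (4 nM final). Antibody in lysis buffer follows, 30 minutes at room temperature before HTRF detection.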

[24] = target: Thyrotropin-releasing hormone receptor (Homo sapiens) (UniProt P34981); experiment: qHTS for Small Molecule Agonists and Allosteric Enhancers of Human TRH Receptor: Validation Screen for Agonists (AID 493127;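 active = calcium activation more than 3 SD above the typical response in the agonist read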;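 note: intracellular calcium rise by fluo-8 fluorescence before TRH EC20 addition; 0% is about no effect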); conditions: TRH receptor agonist cell assay; at 2 µM; stronger effect = higher value
Method in brief: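 Gq-coupled calcium mobilization in TRHR cells after compound addition, monitored kinetically with fluo-8 dye on an FDSS reader.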

[25] = target: Galactokinase (Homo sapiens) (UniProt P51570); experiment: qHTS Validation Assay for Inhibitors of Human Galactokinase (GALK) (AID 493189); conditions: purified human GALK enzyme activity, qHTS 7-point titration; series mostly up to 57.5 µM; note: 0% is about no effect
Method in brief: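 Compounds were pin-transferred into ATP buffer, then GALK-galactose mix was added (final 5 nM enzyme, 100 uM galactose, 35 uM ATP). After 1 h at room temperature, remaining ATP was measured luminescently.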

[26] = Validation screen for small molecules that induce DNA re-replication in SW480 colon adenocarcinoma cells (AID 504364); conditions: DNA re-replication phenotype (high-content imaging); series mostly up to 46.1 µM; note: 0% is about no effect
Method in brief: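 Cells are treated 48 hr with test compound, stained 40 min with Hoechst at 37 C, and scanned for nuclear fluorescence; compounds inducing re-replication increase nuclei with elevated intensity.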

Sequence of Glucocorticoid receptor (Homo sapiens) (P04150 whole entry, looked up, the tested form may be a part): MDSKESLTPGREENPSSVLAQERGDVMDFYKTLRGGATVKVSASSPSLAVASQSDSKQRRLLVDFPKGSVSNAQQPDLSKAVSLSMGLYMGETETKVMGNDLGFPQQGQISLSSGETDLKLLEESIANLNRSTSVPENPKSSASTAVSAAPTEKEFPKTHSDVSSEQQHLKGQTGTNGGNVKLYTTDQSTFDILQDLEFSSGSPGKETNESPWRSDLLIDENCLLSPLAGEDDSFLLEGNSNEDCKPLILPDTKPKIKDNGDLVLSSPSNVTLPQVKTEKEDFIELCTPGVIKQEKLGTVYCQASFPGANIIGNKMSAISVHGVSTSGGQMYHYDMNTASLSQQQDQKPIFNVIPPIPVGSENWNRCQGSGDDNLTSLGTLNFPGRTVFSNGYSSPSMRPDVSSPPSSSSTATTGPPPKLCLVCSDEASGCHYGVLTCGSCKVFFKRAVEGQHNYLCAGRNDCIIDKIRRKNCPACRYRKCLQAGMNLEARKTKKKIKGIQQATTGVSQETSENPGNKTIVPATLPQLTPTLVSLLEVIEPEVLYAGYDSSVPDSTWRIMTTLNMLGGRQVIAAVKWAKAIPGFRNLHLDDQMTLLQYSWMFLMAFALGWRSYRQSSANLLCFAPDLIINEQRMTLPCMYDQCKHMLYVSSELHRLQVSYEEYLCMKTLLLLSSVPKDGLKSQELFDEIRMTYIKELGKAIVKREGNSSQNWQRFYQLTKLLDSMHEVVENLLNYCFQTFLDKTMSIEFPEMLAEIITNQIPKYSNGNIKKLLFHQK
Sequence of M-phase phosphoprotein 8 (Homo sapiens) (Q99549 whole entry, looked up): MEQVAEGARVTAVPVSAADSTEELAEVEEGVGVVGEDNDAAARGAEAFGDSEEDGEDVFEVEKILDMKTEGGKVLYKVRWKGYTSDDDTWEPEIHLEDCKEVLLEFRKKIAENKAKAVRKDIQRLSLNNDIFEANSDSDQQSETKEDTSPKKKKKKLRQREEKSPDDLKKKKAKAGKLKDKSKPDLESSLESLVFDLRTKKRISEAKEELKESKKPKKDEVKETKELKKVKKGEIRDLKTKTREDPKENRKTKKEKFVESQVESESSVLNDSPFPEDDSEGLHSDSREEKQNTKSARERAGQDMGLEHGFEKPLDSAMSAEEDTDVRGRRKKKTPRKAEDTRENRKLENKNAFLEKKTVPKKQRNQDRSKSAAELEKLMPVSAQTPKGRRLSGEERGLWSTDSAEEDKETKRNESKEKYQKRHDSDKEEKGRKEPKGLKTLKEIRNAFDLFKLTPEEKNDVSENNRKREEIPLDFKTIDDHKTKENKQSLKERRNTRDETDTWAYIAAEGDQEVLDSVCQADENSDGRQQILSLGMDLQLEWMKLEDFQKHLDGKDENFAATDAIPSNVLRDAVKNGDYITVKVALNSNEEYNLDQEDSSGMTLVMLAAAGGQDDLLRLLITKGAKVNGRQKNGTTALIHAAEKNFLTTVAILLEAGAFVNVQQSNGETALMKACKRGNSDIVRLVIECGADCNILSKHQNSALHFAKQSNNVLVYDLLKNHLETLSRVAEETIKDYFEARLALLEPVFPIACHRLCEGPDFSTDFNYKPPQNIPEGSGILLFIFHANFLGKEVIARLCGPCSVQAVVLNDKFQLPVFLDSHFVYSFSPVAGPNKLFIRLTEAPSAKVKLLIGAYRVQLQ
Sequence of Galactokinase (Homo sapiens) (P51570 whole entry, looked up): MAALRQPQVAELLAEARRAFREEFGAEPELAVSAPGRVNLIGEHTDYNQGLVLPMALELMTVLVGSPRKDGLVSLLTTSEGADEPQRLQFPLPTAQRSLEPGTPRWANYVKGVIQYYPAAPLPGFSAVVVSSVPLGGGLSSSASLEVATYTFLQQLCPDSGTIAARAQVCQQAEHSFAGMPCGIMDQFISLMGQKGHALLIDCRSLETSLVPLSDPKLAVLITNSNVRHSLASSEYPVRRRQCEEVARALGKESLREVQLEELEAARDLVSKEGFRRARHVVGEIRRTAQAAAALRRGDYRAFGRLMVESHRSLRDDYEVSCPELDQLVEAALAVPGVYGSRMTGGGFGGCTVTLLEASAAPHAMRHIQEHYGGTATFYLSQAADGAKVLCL
Sequence of Thyrotropin-releasing hormone receptor (Homo sapiens) (P34981 whole entry, looked up): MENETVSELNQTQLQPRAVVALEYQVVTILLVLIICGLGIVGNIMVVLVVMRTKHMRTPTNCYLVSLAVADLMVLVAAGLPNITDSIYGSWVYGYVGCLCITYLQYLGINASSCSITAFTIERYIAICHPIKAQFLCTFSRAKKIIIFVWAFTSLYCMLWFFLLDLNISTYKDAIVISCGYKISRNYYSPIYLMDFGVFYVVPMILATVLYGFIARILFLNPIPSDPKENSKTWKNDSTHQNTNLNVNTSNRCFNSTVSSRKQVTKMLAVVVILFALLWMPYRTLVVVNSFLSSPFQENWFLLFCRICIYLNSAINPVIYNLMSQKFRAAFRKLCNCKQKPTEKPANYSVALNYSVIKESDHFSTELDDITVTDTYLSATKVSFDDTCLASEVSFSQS
Sequence of Nicotinamide N-methyltransferase (Homo sapiens) (P40261 whole entry, looked up): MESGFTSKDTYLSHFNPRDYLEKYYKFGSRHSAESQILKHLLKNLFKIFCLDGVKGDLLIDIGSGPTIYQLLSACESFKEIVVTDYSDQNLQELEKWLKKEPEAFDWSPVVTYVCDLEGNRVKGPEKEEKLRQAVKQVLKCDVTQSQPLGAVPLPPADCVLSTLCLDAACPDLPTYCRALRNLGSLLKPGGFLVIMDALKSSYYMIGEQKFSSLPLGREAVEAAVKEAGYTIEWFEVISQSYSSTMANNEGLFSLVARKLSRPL
Sequence of Alpha-galactosidase A (Homo sapiens) (P06280 whole entry, looked up): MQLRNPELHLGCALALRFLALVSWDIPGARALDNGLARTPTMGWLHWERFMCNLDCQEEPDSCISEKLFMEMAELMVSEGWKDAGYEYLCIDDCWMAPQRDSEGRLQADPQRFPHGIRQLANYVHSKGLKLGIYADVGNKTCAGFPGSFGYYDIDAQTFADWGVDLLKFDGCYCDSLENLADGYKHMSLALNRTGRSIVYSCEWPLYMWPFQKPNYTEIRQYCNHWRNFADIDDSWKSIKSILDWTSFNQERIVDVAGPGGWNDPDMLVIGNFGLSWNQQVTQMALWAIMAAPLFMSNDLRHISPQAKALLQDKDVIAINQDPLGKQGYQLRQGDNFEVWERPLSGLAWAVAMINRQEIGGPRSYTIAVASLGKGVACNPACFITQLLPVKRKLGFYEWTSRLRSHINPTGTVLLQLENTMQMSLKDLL
Sequence of Pyruvate kinase (Leishmania mexicana) (Q27686 2-499 E452W): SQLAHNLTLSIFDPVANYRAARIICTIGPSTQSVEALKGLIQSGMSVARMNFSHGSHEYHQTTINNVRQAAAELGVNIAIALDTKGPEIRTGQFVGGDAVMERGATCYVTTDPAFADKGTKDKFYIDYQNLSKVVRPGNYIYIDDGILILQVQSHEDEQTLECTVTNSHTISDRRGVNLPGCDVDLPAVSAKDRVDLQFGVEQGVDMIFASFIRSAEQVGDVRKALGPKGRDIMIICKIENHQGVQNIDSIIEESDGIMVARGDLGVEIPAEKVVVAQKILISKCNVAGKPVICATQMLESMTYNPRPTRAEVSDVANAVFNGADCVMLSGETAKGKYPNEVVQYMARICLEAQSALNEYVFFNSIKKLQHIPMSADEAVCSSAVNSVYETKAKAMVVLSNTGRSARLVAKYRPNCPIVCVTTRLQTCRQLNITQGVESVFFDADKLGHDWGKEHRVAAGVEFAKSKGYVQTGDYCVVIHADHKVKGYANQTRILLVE
Sequence of Catechol O-methyltransferase (Homo sapiens) (P21964 whole entry, looked up): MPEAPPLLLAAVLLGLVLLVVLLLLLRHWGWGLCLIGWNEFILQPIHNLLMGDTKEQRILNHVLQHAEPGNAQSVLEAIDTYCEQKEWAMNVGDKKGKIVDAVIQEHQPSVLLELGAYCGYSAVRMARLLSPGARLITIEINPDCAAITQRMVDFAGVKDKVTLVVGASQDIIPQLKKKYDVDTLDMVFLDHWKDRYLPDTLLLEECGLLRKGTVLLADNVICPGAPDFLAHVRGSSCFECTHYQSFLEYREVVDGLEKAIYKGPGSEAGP
Sequence of 3',5'-cyclic-AMP phosphodiesterase 4B (Homo sapiens) (Q07343 whole entry, looked up): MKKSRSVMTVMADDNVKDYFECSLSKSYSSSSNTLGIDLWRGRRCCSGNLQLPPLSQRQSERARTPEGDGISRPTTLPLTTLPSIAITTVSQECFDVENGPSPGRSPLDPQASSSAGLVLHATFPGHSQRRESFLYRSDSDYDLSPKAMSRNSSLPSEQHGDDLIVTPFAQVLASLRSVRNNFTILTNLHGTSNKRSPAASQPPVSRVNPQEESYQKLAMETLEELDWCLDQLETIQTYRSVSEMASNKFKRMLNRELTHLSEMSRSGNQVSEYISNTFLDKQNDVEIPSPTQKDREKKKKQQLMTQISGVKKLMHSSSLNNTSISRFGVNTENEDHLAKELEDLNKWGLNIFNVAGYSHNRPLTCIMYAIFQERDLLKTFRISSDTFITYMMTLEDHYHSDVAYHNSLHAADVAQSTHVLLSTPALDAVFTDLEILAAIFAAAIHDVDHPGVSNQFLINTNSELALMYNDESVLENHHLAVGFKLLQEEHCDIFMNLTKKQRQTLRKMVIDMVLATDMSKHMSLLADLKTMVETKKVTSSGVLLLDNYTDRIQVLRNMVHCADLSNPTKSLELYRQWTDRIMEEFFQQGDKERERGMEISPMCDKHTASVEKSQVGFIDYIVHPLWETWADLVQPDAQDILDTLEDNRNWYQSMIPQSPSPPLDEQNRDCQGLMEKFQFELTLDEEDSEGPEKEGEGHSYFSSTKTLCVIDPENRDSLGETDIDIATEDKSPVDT
Sequence of Guanine nucleotide-binding protein G(i) subunit alpha-1 (Homo sapiens) (P63096 whole entry, looked up): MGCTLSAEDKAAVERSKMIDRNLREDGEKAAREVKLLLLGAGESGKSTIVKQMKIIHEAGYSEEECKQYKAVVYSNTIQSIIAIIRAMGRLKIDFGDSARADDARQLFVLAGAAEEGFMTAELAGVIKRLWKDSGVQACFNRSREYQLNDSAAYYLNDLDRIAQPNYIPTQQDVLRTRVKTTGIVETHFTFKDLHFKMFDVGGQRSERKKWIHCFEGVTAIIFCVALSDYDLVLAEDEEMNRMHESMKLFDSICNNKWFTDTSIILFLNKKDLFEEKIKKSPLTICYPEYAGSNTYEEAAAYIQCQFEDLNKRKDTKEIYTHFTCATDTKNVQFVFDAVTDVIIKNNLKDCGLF

COc1ccc(OC)c2c1cc1n2CC(C)(C(=O)NC2CCCCC2C)N(Cc2ccco2)C1=O (stereo unspecified)
-6.29%: activity change, negative = inhibition [2]
-25.6%: activity [3]
-9.78%: activity [1]
-10.3%: activity [4]

CC(C)C[C@H](N)CSSC[C@@H](N)CC(C)C
active: Potency [11] 12.6 µM | Potency [18] 14.1 µM | Potency [19] 10 µM | Potency [22] 50.1 µM
inactive: outcome [5] | Potency [6] > 46 µM | Potency [7] > 46 µM | Potency [8] | Potency [9] | Potency [10] | Potency [12] | outcome [13] | outcome [14] | outcome [15] | outcome [16] | outcome [17] | outcome [20] | outcome [21] | outcome [23] | activation [24] 6.19% | outcome [25] | Potency [26]
